Assay results published in PubChem BioAssay AID1745850 (National Center for Advancing Translational Sciences (NCATS), 2022).
Among all 2,100 compounds or so, about 260 (12%) were called active. Not shown: some 58% with an inconclusive outcome. Calls come from the whole dose curve; as a rule, active = well fitted cell-killing curve with a large enough effect; inconclusive = small, poorly fitted or top-dose-only effect, or effect the other way; inactive = flat fitted curve, though single readings scatter. This is one part of the list.

Assay: Viability Counterscreen for Confirmatory qHTS for Inhibitors of ATXN expression; note: nearly all actives have a fitted effect of over 50% in size
Details: HEK-293 ATXN2-luc cells viability, CellTiter-Fluor, 24 h; activity change, negative = cytotoxicity: at the top concentration
In short: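 Cells with an ATXN2-luciferase reporter were dosed in a dilution series for 24 h at 37 degrees C. Viability was read first with Gly-Phe-AFC at 25 uM final (fluorescence, ex 405/em 540), then SteadyGlo luminescence. Medium-only wells defined 100% inhibition.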
Potency is the fitted concentration of half-maximal effect.

Compound | activity change, negative = cytotoxicity | Potency
Clc1c(Cl)c(Cl)c2n[nH]nc2c1Cl | -17.4% [at 57.5 µM] (inactive) | –
CC(=O)Oc1ccc(C23c4ccccc4C2(OC(C)=O)c2cc(OC(C)=O)ccc23)cc1 (stereo not drawn) | – | 28.2 µM (active)
Cc1ccc(N/C(N)=N/c2nc(C)cc(N3CCCCC3)n2)c(C)c1 | – | 3.16 µM (active)
CCOC(=O)c1c2ccc(OCC(=O)N/N=C/c3ccc(C)cc3)cc2n2ccccc12 | -23% [at 57.5 µM] (inactive) | –
COc1cccc(/C=N/NC(=O)CC(C)O)c1OC/C=C/c1ccccc1 (stereo not drawn) | -2.85% (inactive) | –
COc1cccc(/C=N/n2c(N)c(S(=O)(=O)c3cccs3)c3nc4ccccc4nc32)c1OC | – | 22.4 µM (active)
O=C1CN(C(=O)c2c(F)cccc2F)C(c2ccc(F)cc2)c2cc(Br)ccc2N1 (stereo not drawn) | -19.7% (inactive) | –
O=C(CN1C(=O)c2ccccc2S1(=O)=O)N1CCc2ccccc21 | -6.71% (inactive) | –
CN(CC(=O)Nc1ccc(Cl)c(C(F)(F)F)c1)C(=O)c1cccnc1Sc1ccccc1 | -12% [at 57.5 µM] (inactive) | –
Cc1ccc(Cc2cnc(N3C(=N)SC(C)C3=O)s2)cc1 (stereo not drawn) | -8.77% (inactive) | –
Nc1cccc2nc3ccccc3cc12 | 2.62% [at 57.5 µM] (inactive) | –
Cc1cc(C2=NNC(=NC3CC3)SC2)c(C)n1-c1ccccc1F | -26.7% (inactive) | –
CCCCn1c(SCC(=O)Nc2cc(C(F)(F)F)cc(C(F)(F)F)c2)nnc1C(CC)N(C)C (stereo not drawn) | -21.7% (inactive) | –
CC1=CC(C)(C)N2C(=O)C3(SCC(=O)N3c3ccc(F)cc3)c3cc(C)cc1c32 (stereo not drawn) | -20.4% (inactive) | –
O=C(NNC1=Nc2ccccc2SC1)c1ccc(Cl)cc1 | -23.5% (inactive) | –
Cc1c(CC(=O)NCCCC(=O)O)c(=O)oc2cc3c(cc12)CCC(C)(C)O3 | -20.8% [at 57.5 µM] (inactive) | –
CC(C)(C)c1ccc(Oc2ccc(N)cc2)cc1 | -13.2% [at 57.5 µM] (inactive) | –
Cc1nnc(SC(C)C(=O)Nc2ccc(Cl)cn2)n1Cc1ccccc1 (stereo not drawn) | -12.7% [at 57.5 µM] (inactive) | –
CC(C)C(CCNCc1ccccn1)c1ccc(Cl)cc1 (stereo not drawn) | -16.9% [at 57.5 µM] (inactive) | –
CCc1ccc(OCC(=O)N/N=C(\C)c2ccc(O)cc2O)cc1 | -4.52% (inactive) | –
NS(=O)(=O)c1ccc(CCNC(=O)COC(=O)/C=C/c2cc(Br)ccc2F)cc1 | 4.96% (inactive) | –

Compound | activity change, negative = cytotoxicity | Potency
COc1cc(CNCc2ccncc2)cc(Br)c1OCc1ccccc1F | -7.84% (inactive) | –
O=C(C1CC(=O)N(c2ccc3c(c2)OCCO3)C1)N1CCN(c2ccccc2)CC1 (stereo not drawn) | -6.33% (inactive) | –
CN(C)S(=O)(=O)c1cccc(N2C(=O)CC3(CCCCC3)CC2=O)c1 | -6.16% (inactive) | –
CCCCC(=O)NC(c1ccc(N(CC)CC)cc1)c1ccc2cccnc2c1O (stereo not drawn) | -19.4% (inactive) | –
COc1ccc(C(=O)/C=C/c2ccc(OC3CSC3)cc2)cc1OC | -2.31% (inactive) | –
O=C(NCC1CCCO1)c1cccc(Oc2ccc([N+](=O)[O-])cc2Cl)c1 (stereo not drawn) | -10.9% (inactive) | –
CCCCCn1c(=N)n(CC(O)COc2ccccc2OC)c2ccccc21 (stereo not drawn) | – | 3.98 µM (active)
Cc1ccc(S(=O)(=O)/C(=C/Cl)NC(=O)c2ccccc2)cc1 | – | 22.4 µM (active)
COc1cc2c(cc1OC)C(C)N(C(=O)c1cc3c(s1)-c1ccccc1OC3)CC2 (stereo not drawn) | -24.3% [at 57.5 µM] (inactive) | –
O=C(CNS(=O)(=O)c1ccc([N+](=O)[O-])cc1)N/N=C/c1ccc(O)cc1O | -28.9% (inactive) | –
CN(C)c1ccc2c(c1)OC(N)=C(C#N)C2c1cccc(F)c1 (stereo not drawn) | -25.8% [at 57.5 µM] (inactive) | –
O=C(NC(=S)NCc1nc2ccccc2[nH]1)c1ccc(F)cc1 | -4.93% (inactive) | –
C(=N\NC(=Nc1ccccc1)c1ccccn1)/c1ccccn1 | -13.3% [at 57.5 µM] (inactive) | –
COc1ccc(N2CCN(c3cc(C)nc4ccc(OC)cc34)CC2)cc1 | -28.2% (inactive) | –
CC(C)(C)c1ccc(NC(=O)N2CCCN(c3c(Cl)cncc3Cl)CC2)cc1 | -10.7% [at 57.5 µM] (inactive) | –
CCN(CC)CCCNc1nc2ccccc2c2nc(-c3ccncc3)nn12 | – | 25.1 µM (active)
CC1CCCCN1S(=O)(=O)c1ccc(C(=O)Nc2nnc(-c3ccccc3Cl)o2)cc1 (stereo not drawn) | -5.8% (inactive) | –
Nn1cnnc1N/N=C/c1cc(Br)cc(Br)c1O | -4.48% (inactive) | –
CC(NC(=O)Nc1cccc([N+](=O)[O-])c1)(C(F)(F)F)C(F)(F)F | -28.5% [at 57.5 µM] (inactive) | –
Cc1nonc1C(=O)N/N=C/c1ccc(O)cc1O | -19% (inactive) | –
Cn1c(-[n+]2c(-c3ccccc3)cc(-c3ccccc3)cc2-c2ccccc2)nc2c([N+](=O)[O-])cccc21 | -27.1% (inactive) | –

Compound | activity change, negative = cytotoxicity | Potency
Cc1cccn2c(=O)c3cc(C(=O)NCCN4CCOCC4)c(=N)n(Cc4ccc(F)cc4)c3nc12 | -4.46% [at 57.5 µM] (inactive) | –
O=C(CSc1ccc2ccccc2c1)Nc1nc2ccccc2[nH]1 | 3.26% (inactive) | –
O=[N+]([O-])c1ccc(O)c2ncccc12 | – | 11.2 µM (active)
Cn1c(SCC(=O)N/N=C/c2ccc([N+](=O)[O-])s2)nnc1-c1ccc(Cl)cc1 | – | 11.2 µM (active)
Cc1ccc(C(=O)NC(C)CCc2ccccc2)cc1S(=O)(=O)N1CCOCC1 (stereo not drawn) | -26% [at 57.5 µM] (inactive) | –
C=CCn1cnc2c(c1=O)c1nc3ccccc3nc1n2/N=C/c1cc(OC)c(OC)c(OC)c1 | – | 20 µM (active)
CCOc1cc(C=C(C(=O)OC)C(=O)OC)ccc1OCc1ccc([N+](=O)[O-])cc1 | – | 28.2 µM (active)
Cc1ccc(S(=O)(=O)N2CCc3ccccc3CC2)cc1 | 2% (inactive) | –
COc1cc2ccnc(Cc3cccc(OC)c3OC)c2cc1OC | -15.2% [at 57.5 µM] (inactive) | –
Cn1c(SCC(=O)N/N=C/c2ccc([N+](=O)[O-])s2)nnc1-c1ccccc1 | – | 22.4 µM (active)
NS(=O)(=O)c1ccc(CCNC(=O)c2cc(-c3ccccn3)nc3ccc(Br)cc23)cc1 | – | 35.5 µM (active)
CCC(C)(C)c1ccc(OCCCC[n+]2ccccc2)c(C(C)(C)CC)c1 | -22% (inactive) | –
COc1ccc(Nc2nc(N3CCCC3)c3ccccc3n2)cc1 | – | 35.5 µM (active)
CCOC(=O)N1CCN(Cc2cc(Cl)c3cccnc3c2O)CC1 | -24.9% (inactive) | –
Cc1ccc(C)c(OCCCC(=O)Nc2nccs2)c1 | -9.55% [at 57.5 µM] (inactive) | –
CC(=O)Oc1c(Br)cc(N(C(C)=O)S(=O)(=O)c2ccccc2)c2ccccc12 | – | 28.2 µM (active)
CCn1c2ccccc2c2cc(NC(=O)COC(=O)Cc3cn4ccsc4n3)ccc21 | -4.46% (inactive) | –
CCN(CC)c1ccc(C(=O)N/N=C/c2ccccc2OC(F)F)cc1 | -18.3% (inactive) | –
CCn1c(/C=C/c2ccc([N+](=O)[O-])o2)nc2ccccc2c1=O | – | 10 µM (active)
COC(=O)c1sc(NC(=O)c2ccc(OC)cc2OC)nc1C | -11.6% [at 57.5 µM] (inactive) | –
Fc1ccc2[nH]c3c(N4CCSCC4)ncnc3c2c1 | – | 25.1 µM (active)
